In PubChem BioAssay (Tox21):
Unmarked numbers belong to inactive results. Inconclusive results are not listed. Where a call stands in place of a potency, no number is given. Activity calls are given as the source filed them. Calls follow the shape of the full dose curve.

Experiments:
[1] = target: Acetylcholinesterase (Homo sapiens) (UniProt P22303); assay: Acetylcholinesterase (AChE) small molecule antagonists: colormetric cell-based qHTS assay (AID 1347395); details: SH-SY5Y cells AChE activity, colorimetric (Ellman); series mostly up to 115 µM; also: nearly all actives have a fitted effect of over 30% in size; also: potency is read from the fitted curve at half-maximal effect
Outline: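 Quantitative HTS in attached SH-SY5Y cells: 30 min compound exposure, then 90 min with acetylthiocholine and DTNB at 37 C; colour from thiocholine reports AChE activity.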

[2] = target: Acetylcholinesterase (Homo sapiens) (UniProt P22303); assay: Acetylcholinesterase (AChE) small molecule antagonists: enzyme-based qHTS assay (AID 1347397); details: Potency: AChE enzyme activity inhibition; outcome: AChE enzyme activity inhibition; series mostly up to 115 µM; also: nearly all actives have a fitted effect of over 55% in size
Outline: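 Compound or DMSO vehicle was pin-transferred onto recombinant human AChE (50 mU/mL as dispensed) and left 30 min at room temperature. Acetylthiocholine with DTNB then started the reaction, read colorimetrically 10 min later.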

[3] = target: Acetylcholinesterase (Homo sapiens) (UniProt P22303); assay: Acetylcholinesterase (AChE) small molecule antagonists: enzyme-based qHTS assay with human liver microsomes (AID 1347399); details: Potency: qHTS inhibition; outcome: qHTS inhibition; series mostly up to 115 µM; also: nearly all actives have a fitted effect of over 60% in size
Outline: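 Recombinant human AChE (50 mU/mL in the enzyme mix) and human liver microsomes (0.25 mg/mL final) were preincubated with compound and NADPH (0.25 mg/mL final) for 30 min at 37 C. Acetylthiocholine/DTNB was then added; thiocholine was read colorimetrically after 10 min at room temperature.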

[4] = target: Acetylcholinesterase (Homo sapiens) (UniProt P22303); assay: Acetylcholinesterase (AChE) small molecule antagonists: fluorescence cell-based qHTS assay (AID 1347398); details: SH-SY5Y cells; Potency: AChE activity; outcome: AChE activity; series mostly up to 115 µM; also: nearly all actives have a fitted effect of over 50% in size; also: potency is read from the fitted curve at half-maximal effect
Outline: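 Using neuroblastoma SH-SY5Y cells as the enzyme source, test chemicals are preincubated 30 min at 37 C; AChE-driven acetylthiocholine cleavage is then quantified by thiocholine-dependent Thiolite Green fluorescence after 40 min at room temperature.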

Acetylcholinesterase (Homo sapiens), sequence (P22303 whole entry, looked up): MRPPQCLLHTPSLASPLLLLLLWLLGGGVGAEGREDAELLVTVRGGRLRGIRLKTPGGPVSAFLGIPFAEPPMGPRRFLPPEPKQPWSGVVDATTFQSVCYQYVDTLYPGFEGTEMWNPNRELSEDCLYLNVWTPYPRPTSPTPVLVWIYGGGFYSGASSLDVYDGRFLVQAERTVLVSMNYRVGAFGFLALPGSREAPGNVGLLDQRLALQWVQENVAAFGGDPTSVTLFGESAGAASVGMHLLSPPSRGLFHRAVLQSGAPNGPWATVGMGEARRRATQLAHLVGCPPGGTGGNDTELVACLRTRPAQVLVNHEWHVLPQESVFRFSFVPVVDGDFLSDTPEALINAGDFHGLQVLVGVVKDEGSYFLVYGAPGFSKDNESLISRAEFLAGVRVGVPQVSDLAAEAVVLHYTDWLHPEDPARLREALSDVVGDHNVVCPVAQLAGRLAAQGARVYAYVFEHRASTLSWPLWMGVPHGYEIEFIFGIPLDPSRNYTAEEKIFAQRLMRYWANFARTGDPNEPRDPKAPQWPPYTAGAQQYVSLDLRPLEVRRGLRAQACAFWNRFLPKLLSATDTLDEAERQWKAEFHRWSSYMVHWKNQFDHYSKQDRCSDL

Question: Which Potency [1] does the source give for `CCOC(=O)c1ccccc1OC` here?
Answer: Its Potency is “inactive”.

Question: What about the Potency [2] of the same molecule?
Answer: The Potency was “inactive”.

Question: What about the Potency [3] of the same molecule?
Answer: Its Potency is “inactive”.

Question: How did the Potency [1] turn out when `CCCCCCCCOC(=O)c1cc(O)c(O)c(O)c1` was run?
Answer: Its Potency is “inactive”.

Question: And the Potency [4]?
Answer: The Potency was “inactive”.

Question: And the Potency [3]?
Answer: Its Potency is “inactive”.

Question: For `COc1cc(C(C)=O)ccc1OCCCN1CCC(c2noc3cc(F)ccc23)CC1`, which Potency [1] is on record?
Answer: Its Potency is 19.5 µM (active).

Question: What about the Potency [2] of the same molecule?
Answer: The Potency was “inactive”.

Question: What about the Potency [3] of the same molecule?
Answer: Its Potency is “inactive”.

Question: Which Potency [1] does the source give for `CCCC(C)C=O` (stereo not given) here?
Answer: The Potency was “inactive”.

Question: What about the Potency [4] of the same molecule?
Answer: The Potency was “inactive”.

Question: What about the Potency [3] of the same molecule?
Answer: The Potency was “inactive”.

Question: Which results are given for `Nc1ccc(Cl)c([N+](=O)[O-])c1`?
Answer: Potency [1]: inactive; Potency [2]: inactive; Potency [3]: inactive

Question: How did the activity, negative = inhibition [1] turn out when `CCCCCCCCCCCCS(=O)(=O)Cl` was run?
Answer: The activity, negative = inhibition was -0.822% [at 23.6 µM].

Question: And the activity change, negative = inhibition [2]?
Answer: Its activity change, negative = inhibition is 0.136% [at 23.6 µM].

Question: And the activity change, negative = inhibition [3]?
Answer: Its activity change, negative = inhibition is 0.324% [at 23.6 µM].

Question: How did the Potency [1] turn out when `CCNC(=O)C1CC(C)CCC1C(C)C` (stereo not given) was run?
Answer: Its Potency is “inactive”.

Question: And the Potency [2]?
Answer: The Potency was “inactive”.

Question: What about the Potency [3] of the same molecule?
Answer: Its Potency is “inactive”.

Question: Which results are given for `c1ccc(C[P+](c2ccccc2)(c2ccccc2)c2ccccc2)cc1`?
Answer: Potency [1]: 71 µM (active); Potency [4]: 12.6 µM (active); Potency [3]: inactive

Question: How did the Potency [1] turn out when `Cc1ccc(C(=O)C(=O)O)cc1C` was run?
Answer: The Potency was “inactive”.

Question: What about the Potency [2] of the same molecule?
Answer: The Potency was “inactive”.

Question: And the Potency [3]?
Answer: Its Potency is “inactive”.

Question: Which results are given for `CNC(=O)c1ccccc1Sc1ccc2c(/C=C/c3ccccn3)n[nH]c2c1`?
Answer: Potency [1]: inactive; Potency [2]: inactive; Potency [3]: inactive

Question: Which results are given for `CCCCC`?
Answer: Potency [1]: inactive; Potency [4]: inactive; Potency [3]: inactive

Question: Which Potency [1] does the source give for `CN(C)CCOc1ccc(/C(=C(/CCCl)c2ccccc2)c2ccccc2)cc1` here?
Answer: The Potency was “inactive”.

Question: What about the Potency [4] of the same molecule?
Answer: Its Potency is “inactive”.

Question: And the Potency [3]?
Answer: Its Potency is “inactive”.

Question: How did the Potency [1] turn out when `COc1ccc(C(=O)Nc2nc3ccccc3c(NCc3ccccc3)c2C#N)cc1` was run?
Answer: The Potency was “inactive”.

Question: And the Potency [2]?
Answer: The Potency was “inactive”.

Question: And the Potency [3]?
Answer: The Potency was “inactive”.

Question: Which Potency [1] does the source give for `CN1CCN(c2ccccc2/C=C2\SCCN(c3ccc(Cl)c(Cl)c3)C2=O)CC1` here?
Answer: The Potency was “inactive”.

Question: What about the Potency [4] of the same molecule?
Answer: Its Potency is 39.9 µM (active).

Question: What about the Potency [3] of the same molecule?
Answer: Its Potency is “inactive”.

Question: How did the Potency [1] turn out when `CCOc1ccc2nc3cc(N)ccc3c(N)c2c1` was run?
Answer: Its Potency is 17.4 µM (active).

Question: What about the Potency [4] of the same molecule?
Answer: The Potency was 13.8 µM (active).

Question: And the Potency [3]?
Answer: The Potency was “inactive”.
